# Test results published in PubChem BioAssay (EPA / NIEHS).
# “And” between values parts separate entries of the source, which are not always exact repeats. Equal entries are not always repeated. Where a structure was tested more than once in an assay, its records may differ in their call. The source made the active and inactive calls. How the source made its calls: active means hit-call score of the fitted dose curve at least 0.9, where 1 is the maximum; inactive means score below 0.9.
# Read-out: Monocyte Chemoattractant Protein-1 (MCP1), CCL2 (gene 6347)
# Test: BSK_LPS_MCP1: BioMAP Diversity Plus: LPS Assay for Monocyte Chemoattractant Protein-1 (MCP1) Biomarker Activity (AID 2283081);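 on AC50: co-culture stimulated with LPS; secreted MCP-1 protein quantified by ELISA in culture supernatant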
# Settings: primary human HUVEC with PBMC; actives raise or lower the signal
# In short: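 Secreted MCP-1 read by ELISA at 24 h post-dosing in an LPS-activated co-culture of endothelial cells with peripheral blood mononuclear cells. Fits run in both directions, DMSO as baseline; parallel SRB staining tracks overt cytotoxicity.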
Compound,AC50,outcome
CC/C(=C(\c1ccccc1)c1ccc(OCCN(C)C)cc1)c1ccccc1,28.3 µM (active) and 12.4 µM (active),
CC(=O)CCC=C(C)CCC=C(C)C,,inactive
CC(C)Cc1ccc(C(C)C(=O)O)cc1 (configuration not stated),,inactive
CC(C)(CO)CO,,inactive
OCC(F)(OC(F)(F)C(F)(OC(F)(F)C(F)(F)C(F)(F)F)C(F)(F)F)C(F)(F)F (configuration not stated),,inactive
C=C(C)C(=O)OCCC(F)(F)C(F)(F)C(F)(F)C(F)(F)C(F)(F)C(F)(F)C(F)(F)C(F)(F)F,,inactive
CC(C)CCCC(C)(C)O,,inactive
C#C[C@]1(O)CC[C@H]2[C@@H]3CCc4cc(O)ccc4[C@H]3CC[C@@]21C,6.83 µM (active),
c1ccc(OCCOc2ccccc2)cc1,,inactive
CCCO[Si](OCCC)(OCCC)OCCC,,inactive
CCCCCCCC1CCCC1=O (configuration not stated),,inactive
c1ccc2c(c1)-c1ccc3ccc4cccc5cc-2c1c3c45,2.71 µM (active),
NC(=O)c1c(Cl)cccc1Cl,,inactive
CC1=CC(C)C(C=O)C(C)C1 (configuration not stated) (tested in a mixture with another compound),,inactive
CC=CC(=O)C1=C(C)C=CCC1(C)C,,inactive
O=C(O)C(F)(F)OC(F)(F)C(F)(F)OC(F)(F)C(F)(F)C(F)(F)C(F)(F)F,,inactive
C=CC(=O)OCC(CO)(COC(=O)C=C)COC(=O)C=C,0.0816 µM (active),
c1ccc(Sc2ccccc2)cc1,20 µM (active),
CC(=O)c1ccc(C)cc1,,inactive
CCCCCCCCCC(=O)OCC,,inactive
CC1(C)[C@H](C=C(Cl)Cl)[C@H]1C(=O)OCc1cccc(Oc2ccccc2)c1,,inactive
O=C(O)C(F)(F)C(F)(F)C(F)(F)C(F)(F)C(F)(F)C(F)(F)C(F)(F)C(F)F,,inactive
OCCN1CCOCC1,,inactive
COC(=O)c1ccc(C(=O)OC)cc1,,inactive

# Read-out: not listed separately
# Test: BSK_LPS_PGE2: BioMAP Diversity Plus: LPS Assay for Prostaglandin E2 (PGE2) Biomarker Activity (AID 2283082);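 on AC50: secreted prostaglandin E2 measured by ELISA in LPS-stimulated co-culture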
# Settings: primary human HUVEC with PBMC; actives raise or lower the signal
# In short: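 PGE2 release measured by ELISA in an LPS-activated co-culture of human umbilical vein endothelial cells and peripheral blood mononuclear cells, read at 24 h post-dosing. DMSO served as baseline for bidirectional curve fitting.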
Compound,AC50,outcome
CC/C(=C(\c1ccccc1)c1ccc(OCCN(C)C)cc1)c1ccccc1,33600 nM (active),inactive
CC(=O)CCC=C(C)CCC=C(C)C,,inactive
CC(C)Cc1ccc(C(C)C(=O)O)cc1 (configuration not stated),897 nM (active),
CC(C)(CO)CO,,inactive
OCC(F)(OC(F)(F)C(F)(OC(F)(F)C(F)(F)C(F)(F)F)C(F)(F)F)C(F)(F)F (configuration not stated),5.49 µM (active) and 5.04 µM (active),
C=C(C)C(=O)OCCC(F)(F)C(F)(F)C(F)(F)C(F)(F)C(F)(F)C(F)(F)C(F)(F)C(F)(F)F,,inactive
CC(C)CCCC(C)(C)O,,inactive
C#C[C@]1(O)CC[C@H]2[C@@H]3CCc4cc(O)ccc4[C@H]3CC[C@@]21C,,inactive
c1ccc(OCCOc2ccccc2)cc1,,inactive
CCCO[Si](OCCC)(OCCC)OCCC,,inactive
CCCCCCCC1CCCC1=O (configuration not stated),,inactive
c1ccc2c(c1)-c1ccc3ccc4cccc5cc-2c1c3c45,,inactive
NC(=O)c1c(Cl)cccc1Cl,,inactive
CC1=CC(C)C(C=O)C(C)C1 (configuration not stated) (tested in a mixture with another compound),,inactive
CC=CC(=O)C1=C(C)C=CCC1(C)C,,inactive
O=C(O)C(F)(F)OC(F)(F)C(F)(F)OC(F)(F)C(F)(F)C(F)(F)C(F)(F)F,15 µM (active) and 11.1 µM (active),
C=CC(=O)OCC(CO)(COC(=O)C=C)COC(=O)C=C,118 nM (active),
c1ccc(Sc2ccccc2)cc1,,inactive
CC(=O)c1ccc(C)cc1,,inactive
CCCCCCCCCC(=O)OCC,,inactive
CC1(C)[C@H](C=C(Cl)Cl)[C@H]1C(=O)OCc1cccc(Oc2ccccc2)c1,,inactive
O=C(O)C(F)(F)C(F)(F)C(F)(F)C(F)(F)C(F)(F)C(F)(F)C(F)(F)C(F)F,,inactive
OCCN1CCOCC1,,inactive
COC(=O)c1ccc(C(=O)OC)cc1,,inactive

# Read-out: Macrophage colony-stimulating factor (MCSF), CSF1 (gene 1435)
# Test: BSK_LPS_MCSF: BioMAP Diversity Plus: LPS Assay for Macrophage colony-stimulating factor (MCSF) Biomarker Activity (AID 2283083)
# Settings: primary human HUVEC with PBMC; actives raise or lower the signal
# In short: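 Bidirectional fitting against DMSO was applied to M-CSF levels read by ELISA at 24 h post-dose. The system pairs human umbilical vein endothelium with peripheral blood mononuclear cells; parallel SRB staining tracked cytotoxicity.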
Compound,outcome,AC50
C#C[C@]1(O)CC[C@H]2[C@@H]3CCc4cc(O)ccc4[C@H]3CC[C@@]21C,inactive,
c1ccc2c(c1)-c1ccc3ccc4cccc5cc-2c1c3c45,,1.38 µM (active)
c1ccc(Sc2ccccc2)cc1,,35.6 µM (active)

# Read-out: Tissue Factor, F3 (gene 2152)
# Test: BSK_LPS_TissueFactor: BioMAP Diversity Plus: LPS Assay for Tissue Factor Biomarker Activity (AID 2283084)
# Settings: primary human HUVEC with PBMC; actives raise or lower the signal
# In short: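 Compound was added to an endothelial cell/PBMC co-culture, and after 24 h tissue factor (CD142) was read by ELISA. Gain or loss of signal was fitted against a DMSO baseline, and parallel SRB staining (560 nm) tracked overt cytotoxicity.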
Compound,AC50,outcome
CC/C(=C(\c1ccccc1)c1ccc(OCCN(C)C)cc1)c1ccccc1,29.1 µM (active) and 20 µM (active),
CC(=O)CCC=C(C)CCC=C(C)C,,inactive
CC(C)Cc1ccc(C(C)C(=O)O)cc1 (configuration not stated),,inactive
CC(C)(CO)CO,,inactive
OCC(F)(OC(F)(F)C(F)(OC(F)(F)C(F)(F)C(F)(F)F)C(F)(F)F)C(F)(F)F (configuration not stated),,inactive
C=C(C)C(=O)OCCC(F)(F)C(F)(F)C(F)(F)C(F)(F)C(F)(F)C(F)(F)C(F)(F)C(F)(F)F,,inactive
CC(C)CCCC(C)(C)O,,inactive
C#C[C@]1(O)CC[C@H]2[C@@H]3CCc4cc(O)ccc4[C@H]3CC[C@@]21C,,inactive
c1ccc(OCCOc2ccccc2)cc1,5.17 µM (active),inactive
CCCO[Si](OCCC)(OCCC)OCCC,,inactive
CCCCCCCC1CCCC1=O (configuration not stated),,inactive
c1ccc2c(c1)-c1ccc3ccc4cccc5cc-2c1c3c45,0.0082 µM (active),
NC(=O)c1c(Cl)cccc1Cl,,inactive
CC1=CC(C)C(C=O)C(C)C1 (configuration not stated) (tested in a mixture with another compound),,inactive
CC=CC(=O)C1=C(C)C=CCC1(C)C,,inactive
O=C(O)C(F)(F)OC(F)(F)C(F)(F)OC(F)(F)C(F)(F)C(F)(F)C(F)(F)F,,inactive
C=CC(=O)OCC(CO)(COC(=O)C=C)COC(=O)C=C,0.576 µM (active),
c1ccc(Sc2ccccc2)cc1,37 µM (active),
CC(=O)c1ccc(C)cc1,,inactive
CCCCCCCCCC(=O)OCC,,inactive
CC1(C)[C@H](C=C(Cl)Cl)[C@H]1C(=O)OCc1cccc(Oc2ccccc2)c1,,inactive
O=C(O)C(F)(F)C(F)(F)C(F)(F)C(F)(F)C(F)(F)C(F)(F)C(F)(F)C(F)F,,inactive
OCCN1CCOCC1,,inactive
COC(=O)c1ccc(C(=O)OC)cc1,,inactive
